The results in this text go back to PubChem BioAssay (Tox21).

Assay [1] has as its target Estrogen receptor beta (Homo sapiens) (UniProt Q92731). Nature of the assay: qHTS assay to identify small molecule agonists of the estrogen receptor beta (ER-beta) signaling pathway (AID 1259377; active = well fitted activation curve with a large enough effect in the signal ratio in the repeat runs, not every such curve was filed as active; the % refers to the signal ratio). The procedure, abridged: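 Reporter cells (HEK293T, ER-beta-UAS-bla) receive compounds or DMSO after a 6 hr pre-incubation. They then incubate 16 hr at 37C/5% CO2, and fluorescence from LiveBLAzer B/G substrate is measured after 2 hours at room temperature.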

For assay [2] the target is unchanged. The experiment in a line: qHTS assay to identify small molecule antagonists of the estrogen receptor beta (ER-beta) signaling pathway (AID 1259378; active = well fitted inhibition curve with a large enough effect in the signal ratio in the repeat runs, not every such curve was filed as active; the % refers to the signal ratio). Summed up: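 ER-beta-UAS-bla HEK293T cells in 2% charcoal-stripped FBS medium treated with compound plus 1nM final 17-beta-estradiol for 16 hr at 37C. Beta-lactamase reporter read by FRET substrate fluorescence after 2 hours at room temperature.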

Assay [3] in a line: qHTS assay to identify small molecule agonists of the androgen receptor (AR) signaling pathway in the presence of an antagonist - cell viability counter screen (AID 1259379). Note: nearly all actives have a fitted effect of over 25% in size. Note: potency is the fitted concentration of half-maximal effect. The procedure, abridged:
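Counter screen for cell viability run in parallel with the AR agonist-mode luciferase assay. MDA-kb2 cells were co-treated with nilutamide (3.0uM final) and compounds, then incubated 16 hr at 37C, and CellTiter-Fluor fluorescence was measured.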
For orientation: qHTS replaces the single test concentration by a dilution series.

The nature of assay [4]: qHTS assay to identify small molecule antagonists of the estrogen receptor beta (ER-beta) signaling pathway - cell viability counter screen (AID 1259382). Note: series mostly up to about 92 µM; nearly all actives have a fitted effect of over 55% in size. The procedure, abridged:
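HEK293T ER-beta-UAS-bla, 2% charcoal-stripped FBS; compounds + 1nM E2 16 hr 37C; CellTiter-Glo luminescence, 30 min RT.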

Assay [5] is described as follows: qHTS assay to identify small molecule agonists or antagonists of the thyroid stimulating hormone receptor (TSHR) signaling pathway - wild type cell line counter screen (AID 1259384; calls by dose curve). The procedure, abridged: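 Wild-type Hek293 cells, 800/well, 18 h at 37C, then compound with Ro20-1724 for 30 min RT. cAMP by HTRF (cAMP-d2/anti-cAMP cryptate), 1 h RT, fluorescence read. 15 concentrations, triplicates.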

In assay [6] the target is Thyrotropin receptor (Homo sapiens) (UniProt P16473). Nature of the assay: qHTS assay to identify small molecule antagonists of the thyroid stimulating hormone receptor (TSHR) signaling pathway (AID 1259385; calls by dose curve; note: nearly all actives have a fitted effect of over 20% in size). The procedure, abridged: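 TSHR-HEK293 cells (800/well) plated 18 h, then compounds with Ro20-1724 and TSH at 1.5 ng/mL final, 30 min at room temperature. cAMP quantified by HTRF (cAMP-d2/anti-cAMP-cryptate, 1 h); 15 concentrations in triplicate.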

Assay [7] in a line: qHTS assay to identify small molecule agonists of the estrogen receptor alpha (ER-alpha) signaling pathway in the presence of an antagonist - cell viability counter screen (AID 1259386).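 Note: cells exposed to compounds for 22 h at 37 °C before the viability read; nearly all actives have a fitted effect of over 30% in size.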 Note: potency is the fitted concentration of half-maximal effect. The procedure, abridged: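 Steps: 5-day stripped-FBS culture; seed and incubate 24hr; add ICI-182,780 (10.0nM final); pin 15-point compound titration; incubate 22hr at 37C; add CellTiter-Fluor at 21hr; read fluorescence.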

Assay [8] deals with Progesterone receptor (Homo sapiens) (UniProt P06401). The experiment in a line: qHTS assay to identify small molecule agonists of the progesterone receptor (PR) signaling pathway (AID 1346784; calls by dose curve; note: nearly all actives have a fitted effect of over 30% in size). The procedure, abridged: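 Reporter assay, GripTite PR-UAS-bla HEK 293T cells: 16 hr exposure to DMSO-dissolved compounds at 37C, 5% CO2, in steroid-depleted (2% charcoal-stripped FBS) medium; beta-lactamase measured by FRET fluorescence.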

Assay [9] has the same target. The experiment in a line: qHTS assay to identify small molecule antagonists of the progesterone receptor (PR) signaling pathway (AID 1346795; active = well fitted inhibition curve with a large enough effect in the signal ratio in the repeat runs, not every such curve was filed as active; the % refers to the signal ratio). The procedure, abridged: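 Stimulus R5020 at 1 nM final; cells HEK293T PR-UAS-bla; medium with 2% charcoal-stripped FBS; compound exposure 16 hr at 37C, 5% CO2; detection by FRET beta-lactamase substrate, 2 hr, room temperature.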

Assay [10] is described as follows: qHTS assay to identify small molecule antagonists of the progesterone receptor (PR) signaling pathway - cell viability counter screen (AID 1346798). Note: series mostly up to about 92 µM; nearly all actives have a fitted effect of over 50% in size. The procedure, abridged:
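In the same plates used for the beta-lactamase readout, cell viability of compound- and R5020-treated PR-UAS-bla HEK293T cells (16 hr, 37C) was assessed by CellTiter-Glo luminescence.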

Assay [11] in a line: qHTS assay to identify small molecule antagonists of the TGF-beta/Smad signaling pathway - cell viability counter screen (AID 1346824). Note: nearly all actives have a fitted effect of over 50% in size. The procedure, abridged: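 SBE-bla HEK 293T cells, incubated overnight, then compound plus 0.25 ng/mL TGF-beta1 (stock added) for 5 hr at 37 C. Viability was read in the same wells by CellTiter-Glo luminescence after 30 min at room temperature.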

A short description of assay [12]: qHTS assay to identify small molecule agonists of the TGF-beta/Smad signaling pathway - cell viability counter screen (AID 1346829). Note: top concentration of the series differs between compounds; nearly all actives have a fitted effect of over 45% in size. The procedure, abridged:
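SBE-bla HEK 293T cells plated overnight, compound exposure 5 hr at 37 C. Viability read in the same wells by CellTiter-Glo luminescence after 30 min at room temperature, following the beta-lactamase read.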

Assay [13] is described as follows: qHTS assay to identify small molecule agonists of the TGF-beta/Smad signaling pathway (AID 1346859; active = well fitted activation curve with a large enough effect in the signal ratio in the repeat runs, not every such curve was filed as active; the % refers to the signal ratio; note: series mostly up to about 77 µM). The procedure, abridged: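 Screening used HEK 293T SBE-bla cells at 4,000/well. Test agents: 5 hr, 37 C. Detection: FRET substrate, 2 hr RT, then excitation 405 nm with emissions at 460 and 530 nm.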
The target in assay [14] is Thyrotropin-releasing hormone receptor (Homo sapiens) (UniProt P34981). Nature of the assay: qHTS assay to identify small molecule antagonists of the thyrotropin-releasing hormone receptor (TRHR) signaling pathway (AID 1346877; active = well fitted inhibition curve with a large enough effect in the repeat runs, not every such curve was filed as active; note: potency is the fitted concentration of half-maximal effect; for activity, negative = inhibition: series mostly up to about 51 µM). Summed up:
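Human TRHR in HEK293 cells; inhibition of the intracellular calcium rise triggered by 1 nM TRH was followed by fluorescence over 3 min. Compounds were run at 15 concentrations, three replicates each.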

For assay [15] the target is unchanged. The experiment in a line: qHTS assay to identify small molecule agonists of the thyrotropin-releasing hormone receptor (TRHR) signaling pathway (AID 1346891; calls by dose curve; note: potency is the fitted concentration of half-maximal effect; for activation: series mostly up to about 58 µM). Summed up: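 Readout was intracellular calcium fluorescence in TRHR-Hek293 cells. Cells were incubated 18 h, dye-loaded 2 h at 37 °C, and treated with compound in agonist mode.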
Assay [16] is described as follows: Human pregnane X receptor (PXR) small molecule agonists, qHTS cell viability counter screen (AID 1346977). Note: nearly all actives have a fitted effect of over 50% in size. Summed up: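 In each well, the PXR reporter HepG2 line was checked for viability: CellTiter-Fluor reagent added 23hr post-dosing, fluorescence read after 1hr incubation at 37C.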
Assay [17] is described as follows: qHTS assay to identify small molecule agonists of the estrogen receptor beta (ER-beta) signaling pathway - cell viability counter screen (AID 1259380). Note: nearly all actives have a fitted effect of over 30% in size. Summed up: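 In this qHTS counter screen, HEK293T cells carrying an ER-beta/UAS beta-lactamase reporter, grown in 2% charcoal-stripped FBS, received compound for 16 hr; ATP-based CellTiter-Glo luminescence was then read after 30 min at room temperature.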

Assay [18] addresses Androgen receptor (Homo sapiens) (UniProt P10275). Nature of the assay: qHTS assay to identify small molecule agonists of the androgen receptor (AR) signaling pathway in the presence of an antagonist (AID 1259381; calls by dose curve; note: nearly all actives have a fitted effect of over 15% in size). The procedure, abridged:
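AR antagonist background: nilutamide 3.0uM final. Cell line: MDA-kb2, MMTV-driven luciferase, responsive to both AR and GR. Exposure 16hr, 37C, no CO2; ONE-Glo luminescence.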

Assay [19] in a line: qHTS assay to identify small molecule agonists of the progesterone receptor (PR) signaling pathway - cell viability counter screen (AID 1346799; calls by dose curve; note: nearly all actives have a fitted effect of over 45% in size). The procedure, abridged: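 Multiplexed viability read: CellTiter-Glo luminescence, 30 min RT, following LiveBLAzer FRET measurement on PR-UAS-bla HEK293T cells exposed to compounds 16 hr.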
The target of assay [20] is Estrogen receptor (Homo sapiens) (UniProt P03372). The experiment in a line: qHTS assay to identify small molecule agonists of the estrogen receptor alpha (ER-alpha) signaling pathway in the presence of an antagonist (AID 1259383; calls by dose curve; note: nearly all actives have a fitted effect of over 15% in size; note: potency is the fitted concentration of half-maximal effect; for activation: top concentration of the series differs between compounds). Summed up:
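ER-alpha agonism measured under antagonist challenge: 10.0nM ICI-182,780 (final) plus compound, 15 concentrations, 22hr, VM7Luc4E2 ERE-luciferase cells. Read by luminescence.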

“And” between values parts separate entries of the source, which are not always exact repeats. Equal values may be shown once. Inconclusive results are not listed. Where a structure was tested more than once in an assay, its records may differ in their call. The source made the active and inactive calls. Unless noted, calls come from the whole dose curve; as a rule, active = well fitted curve in the direction sought with a large enough effect in the repeat runs; inconclusive = weak or mixed curves; inactive = no such curve, though single readings can be large; an effect the other way counts as inactive or inconclusive.
% is set by controls: 0 for no effect and ±100 for the full control effect.

Sequence of Estrogen receptor beta (Homo sapiens) (Q92731 whole entry, looked up): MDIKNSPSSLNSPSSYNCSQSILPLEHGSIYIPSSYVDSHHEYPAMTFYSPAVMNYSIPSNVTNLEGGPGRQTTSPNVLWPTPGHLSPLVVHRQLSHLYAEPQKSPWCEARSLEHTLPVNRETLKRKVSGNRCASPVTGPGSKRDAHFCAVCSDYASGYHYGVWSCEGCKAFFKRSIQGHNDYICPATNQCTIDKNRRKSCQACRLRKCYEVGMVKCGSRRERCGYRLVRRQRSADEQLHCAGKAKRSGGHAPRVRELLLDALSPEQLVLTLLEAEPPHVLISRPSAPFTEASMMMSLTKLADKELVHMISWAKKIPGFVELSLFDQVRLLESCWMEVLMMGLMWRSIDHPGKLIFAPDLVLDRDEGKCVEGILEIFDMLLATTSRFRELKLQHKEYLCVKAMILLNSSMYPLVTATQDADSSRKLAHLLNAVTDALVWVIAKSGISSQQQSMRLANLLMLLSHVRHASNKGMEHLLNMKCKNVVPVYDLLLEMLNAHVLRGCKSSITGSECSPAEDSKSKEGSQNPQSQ
Sequence of Progesterone receptor (Homo sapiens) (P06401 whole entry, looked up): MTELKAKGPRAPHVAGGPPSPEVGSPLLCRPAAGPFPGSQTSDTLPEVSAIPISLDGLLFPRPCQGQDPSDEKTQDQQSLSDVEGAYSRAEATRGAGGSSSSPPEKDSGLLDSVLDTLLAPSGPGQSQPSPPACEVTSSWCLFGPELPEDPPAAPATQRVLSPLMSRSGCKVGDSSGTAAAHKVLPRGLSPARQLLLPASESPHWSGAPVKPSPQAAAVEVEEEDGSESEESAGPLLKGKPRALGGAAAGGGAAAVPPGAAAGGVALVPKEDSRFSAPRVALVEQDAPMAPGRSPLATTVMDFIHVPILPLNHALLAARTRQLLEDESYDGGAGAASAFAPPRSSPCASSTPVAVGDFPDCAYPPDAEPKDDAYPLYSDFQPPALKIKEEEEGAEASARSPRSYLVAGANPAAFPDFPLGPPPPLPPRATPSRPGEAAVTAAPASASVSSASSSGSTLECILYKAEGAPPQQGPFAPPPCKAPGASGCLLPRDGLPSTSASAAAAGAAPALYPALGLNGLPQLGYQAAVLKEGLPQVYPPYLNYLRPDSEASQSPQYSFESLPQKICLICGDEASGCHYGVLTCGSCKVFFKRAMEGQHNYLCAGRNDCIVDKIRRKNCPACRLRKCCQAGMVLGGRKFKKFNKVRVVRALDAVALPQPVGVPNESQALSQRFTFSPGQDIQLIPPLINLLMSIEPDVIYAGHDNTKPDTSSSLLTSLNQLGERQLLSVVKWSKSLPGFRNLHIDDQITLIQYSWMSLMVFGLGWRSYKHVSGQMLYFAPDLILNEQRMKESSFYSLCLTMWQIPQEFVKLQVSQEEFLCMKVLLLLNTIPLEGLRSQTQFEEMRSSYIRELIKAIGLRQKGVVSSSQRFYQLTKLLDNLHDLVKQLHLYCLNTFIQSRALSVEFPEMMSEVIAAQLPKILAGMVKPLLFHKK
Sequence of Estrogen receptor (Homo sapiens) (P03372 whole entry, looked up): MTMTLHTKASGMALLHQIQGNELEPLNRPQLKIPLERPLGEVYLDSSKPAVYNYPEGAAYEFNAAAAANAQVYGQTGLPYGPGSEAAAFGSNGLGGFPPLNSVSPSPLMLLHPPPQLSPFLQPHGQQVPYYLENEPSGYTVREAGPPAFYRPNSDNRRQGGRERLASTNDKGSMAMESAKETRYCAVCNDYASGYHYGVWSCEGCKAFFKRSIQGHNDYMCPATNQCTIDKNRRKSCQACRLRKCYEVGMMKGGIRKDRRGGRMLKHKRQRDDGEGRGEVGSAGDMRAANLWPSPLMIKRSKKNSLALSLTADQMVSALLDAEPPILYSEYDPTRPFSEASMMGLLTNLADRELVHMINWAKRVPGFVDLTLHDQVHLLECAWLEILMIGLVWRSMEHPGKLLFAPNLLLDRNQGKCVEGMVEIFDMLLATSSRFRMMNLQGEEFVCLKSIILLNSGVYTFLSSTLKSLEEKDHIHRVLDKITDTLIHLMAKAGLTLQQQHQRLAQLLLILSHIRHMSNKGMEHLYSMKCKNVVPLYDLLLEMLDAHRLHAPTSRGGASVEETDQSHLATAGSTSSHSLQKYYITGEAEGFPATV
Sequence of Thyrotropin-releasing hormone receptor (Homo sapiens) (P34981 whole entry, looked up): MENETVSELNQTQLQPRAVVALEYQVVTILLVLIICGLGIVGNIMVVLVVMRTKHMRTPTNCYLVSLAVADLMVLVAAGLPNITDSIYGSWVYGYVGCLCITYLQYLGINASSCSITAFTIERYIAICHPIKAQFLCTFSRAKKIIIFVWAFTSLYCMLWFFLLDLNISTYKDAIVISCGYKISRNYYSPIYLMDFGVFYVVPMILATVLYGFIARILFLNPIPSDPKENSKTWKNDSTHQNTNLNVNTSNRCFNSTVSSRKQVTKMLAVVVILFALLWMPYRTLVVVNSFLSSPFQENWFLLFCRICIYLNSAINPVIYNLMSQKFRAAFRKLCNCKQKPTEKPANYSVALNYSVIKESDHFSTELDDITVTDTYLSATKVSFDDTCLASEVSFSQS
Sequence of Thyrotropin receptor (Homo sapiens) (P16473 whole entry, looked up): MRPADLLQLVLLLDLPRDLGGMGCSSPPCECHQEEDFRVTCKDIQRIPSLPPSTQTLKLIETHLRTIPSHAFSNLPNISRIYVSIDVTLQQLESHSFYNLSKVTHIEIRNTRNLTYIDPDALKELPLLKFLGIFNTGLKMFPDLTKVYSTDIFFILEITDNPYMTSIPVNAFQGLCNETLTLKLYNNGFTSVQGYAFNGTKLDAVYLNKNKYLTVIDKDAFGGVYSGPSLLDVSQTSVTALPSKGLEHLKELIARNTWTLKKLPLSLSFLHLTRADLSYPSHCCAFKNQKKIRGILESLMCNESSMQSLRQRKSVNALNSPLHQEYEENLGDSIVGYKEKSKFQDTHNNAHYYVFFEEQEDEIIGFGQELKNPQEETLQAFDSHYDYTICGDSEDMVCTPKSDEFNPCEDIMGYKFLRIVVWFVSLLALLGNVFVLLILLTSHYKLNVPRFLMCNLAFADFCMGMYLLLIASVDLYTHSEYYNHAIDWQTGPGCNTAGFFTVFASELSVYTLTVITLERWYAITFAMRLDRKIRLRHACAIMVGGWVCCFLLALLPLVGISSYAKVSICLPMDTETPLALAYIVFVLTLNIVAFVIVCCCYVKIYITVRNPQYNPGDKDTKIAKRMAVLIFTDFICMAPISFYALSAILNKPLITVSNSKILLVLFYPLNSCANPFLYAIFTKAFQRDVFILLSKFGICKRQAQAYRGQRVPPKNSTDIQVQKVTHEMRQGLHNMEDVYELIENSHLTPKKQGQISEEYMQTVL
Sequence of Androgen receptor (Homo sapiens) (P10275 whole entry, looked up): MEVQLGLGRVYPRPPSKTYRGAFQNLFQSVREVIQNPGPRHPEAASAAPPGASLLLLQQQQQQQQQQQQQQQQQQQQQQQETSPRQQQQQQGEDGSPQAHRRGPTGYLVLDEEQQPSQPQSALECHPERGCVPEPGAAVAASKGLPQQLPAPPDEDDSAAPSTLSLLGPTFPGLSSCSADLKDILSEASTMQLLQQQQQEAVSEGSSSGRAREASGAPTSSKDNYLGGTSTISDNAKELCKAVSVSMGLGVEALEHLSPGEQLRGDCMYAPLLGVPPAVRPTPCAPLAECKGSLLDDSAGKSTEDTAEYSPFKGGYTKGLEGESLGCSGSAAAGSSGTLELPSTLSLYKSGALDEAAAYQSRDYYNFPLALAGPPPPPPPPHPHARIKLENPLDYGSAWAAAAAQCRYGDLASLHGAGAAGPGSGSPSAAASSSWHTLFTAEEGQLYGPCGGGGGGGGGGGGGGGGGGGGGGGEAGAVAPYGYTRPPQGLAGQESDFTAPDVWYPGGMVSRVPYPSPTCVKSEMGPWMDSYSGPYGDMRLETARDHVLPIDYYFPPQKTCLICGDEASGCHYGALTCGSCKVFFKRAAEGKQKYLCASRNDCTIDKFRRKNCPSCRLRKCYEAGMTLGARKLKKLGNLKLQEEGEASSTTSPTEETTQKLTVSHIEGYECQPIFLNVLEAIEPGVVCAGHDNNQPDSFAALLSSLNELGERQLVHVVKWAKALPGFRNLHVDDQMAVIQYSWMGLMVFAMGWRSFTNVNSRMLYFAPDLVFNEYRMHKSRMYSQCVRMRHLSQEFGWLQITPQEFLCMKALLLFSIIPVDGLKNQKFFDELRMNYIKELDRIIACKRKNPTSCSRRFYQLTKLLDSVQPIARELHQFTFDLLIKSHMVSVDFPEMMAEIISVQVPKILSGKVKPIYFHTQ

Consider `CCCCC/C=C/C=C/C=O`, for which the Potency entry in assay [1], in [2], in assay [4], in assay [6], in assay [7] and in [8] was “inactive” each time. In addition, the Potency result in assay [9], in [10], in [11], in [12], in assay [14] and in assay [15] was “inactive” in each case. For the same compound, in assay [16], the Potency result was “inactive”. Besides, in assay [3], the Potency is 68 µM (active) and inactive. Moreover, the compound was called inactive in [5] and in assay [13].
Turning to `COc1cc([C@@H]2c3cc4c(cc3[C@H](O)[C@H]3COC(=O)[C@H]23)OCO4)cc(OC)c1OC`, the Potency result in assay [1], in assay [2], in assay [17], in assay [4], in assay [7] and in assay [8] was “inactive” each time. Also, the Potency entry in assay [11], in [12], in [14], in assay [15] and in assay [16] was “inactive” throughout. Moreover, the outcome in assay [18], in assay [5] and in assay [13] was inactive.
For the compound `CCCCCCCCCC(=O)OC`, the Potency result in assay [1], in assay [2], in assay [3], in [17], in assay [4] and in [7] was “inactive” each time. The Potency result in assay [8], in assay [9], in assay [10], in [19], in assay [11] and in assay [12] was “inactive” in each case. The Potency entry in assay [14], in [15] and in assay [16] was “inactive” in each case. Moreover, the outcome in assay [5] and in [13] was inactive.
On to `Nc1ccccc1N`, for which the Potency entry in [2], in [3], in assay [17], in assay [4], in assay [8] and in assay [10] was “inactive” each time. For the same compound, the Potency entry in assay [19], in assay [11], in assay [12], in assay [14] and in [15] was “inactive” each time. In addition, the Potency result in assay [20] is “inactive and 27.3 µM (active)”; in assay [7], 49.7 µM (active). Besides, the compound was classed as inactive in assay [5] and in [13].
As for `CC(CCC(=O)O)(c1ccc(O)cc1)c1ccc(O)cc1`, the Potency entry in [1], in [3], in assay [17], in assay [4], in assay [20] and in [6] was “inactive” throughout. The Potency result in assay [7], in [8], in assay [9], in assay [10], in assay [11] and in assay [12] was “inactive” in each case. For the same compound, the Potency entry in assay [14], in assay [15] and in [16] was “inactive” each time. Further, the compound was called inactive in [5] and in [13].
As to `CN(C)c1nc(N(C)C)nc(N(C)C)n1`, the Potency entry in [1], in [2], in assay [3], in assay [17], in assay [4] and in assay [6] was “inactive” throughout. The Potency entry in assay [7], in assay [10], in assay [19], in assay [11], in [12] and in assay [14] was “inactive” in each case. Moreover, the Potency entry in assay [15] and in [16] was “inactive” throughout. Also, the compound was classed as inactive in [5] and in [13].
On to `Cc1cc2nc3c(=O)[nH]c(=O)nc-3n(C[C@H](O)[C@H](O)[C@H](O)CO)c2cc1C`, for which the Potency entry in [1], in assay [17], in [4], in assay [8], in assay [10] and in assay [19] was “inactive” each time. Further, the Potency result in assay [11] and in [12] was “inactive” throughout. Further, the values for the activity, negative = inhibition in assay [2] and in [14] were -6.01% [at 19 µM] (inactive) and -21.3% [at 10.5 µM] (inactive), respectively. For the same compound, in [5], the cAMP activity change was -5.16% [at 18.9 µM] (inactive). Moreover, the activity change, negative = inhibition in assay [9] was -6.9% [at 18.9 µM] (inactive). Also, the activation in [13] is -2.99% [at 15.8 µM] (inactive). In addition, the Potency was 33.5 µM (active) and 19.8 µM (active) in [14]; 10.9 µM (active) and 6.42 µM (active) and 6.57 µM (active) in assay [15].
Turning to `Cc1cccc(N(C)C(=S)Oc2ccc3ccccc3c2)c1`, the Potency result in assay [1], in assay [2], in assay [3], in [4], in [20] and in assay [6] was “inactive” each time. For the same compound, the Potency entry in assay [7], in [8], in [10], in assay [11], in [12] and in assay [16] was “inactive” in each case. For the same compound, the compound was classed as inactive in [5] and in assay [13].
